Measured values reported in the supplement of paper PMC10849652.
Of roughly 7,900 targets only a part is listed; those with a hit were picked by preference. About 0.6% of all pairs of compound and target were hits. Values without a mark were called inactive.

Legend:
Assay in all cases: log2 fold change, soluble protein after heating vs DMSO (PISA); higher = thermal stabilisation; K562 cells, 10 uM, 30 min; active = over 0.2 and 3.5 SD of the protein, either way, in both replicates (recomputed)
[1] = compound: C1COCCN1CCN2C3=CC=CC=C3N=C2NC(=O)C4=CC(=CC=C4)[N+](=O)[O-] [IRAK-1-4 Inhibitor I]
Method in brief: (§1)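 Thermal stability values are relative to control samples and come from duplicates. They are expressed as log2 fold changes. For measurement, K562 cells (2×10^6 cells/mL) received 10 μM compound for 30 min, and aliquots were heated for 3 min over 48°C-58°C, pooled, and extracted at 4°C in PBS with 0.5% NP-40. Soluble protein, the supernatant after 21,000xg for 90 min, was quantified by TMTpro 16plex LC-MS/MS with equalised channel sums.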

[2] = compound: C=CC(=O)N1CCC[C@@H](n2nc(-c3ccc(Oc4ccccc4)cc3)c3c(N)ncnc32)C1 [ibrutinib]
Method in brief: as §1

[3] = compound: CC(=O)c1cnc2ccc(-c3cc(Cl)c(O)c(Cl)c3)nc2c1N[C@H]1CC[C@H](CN(C)C)CC1
Method in brief: as §1

[4] = compound: CC(C)(C)Cn1c(N)nc2ccc(-c3[nH]c(C(C)(C)C)nc3-c3ccc(F)cc3)nc21 [ralimetinib]
Method in brief: as §1

[5] = compound: CC(C)(O)CC(=O)NCCn1ccc2ncnc(Nc3ccc(Oc4cccc(C(F)(F)F)c4)c(Cl)c3)c21
Method in brief: as §1

[6] = compound: CC(C)C1=C2N=C(C=C(N2N=C1)NCC3=CC=CC=C3)NCCCCCCN
Method in brief: as §1

[7] = compound: CC(C)C[C@@H](C=O)NC(=O)[C@H](CC(C)C)NC(=O)[C@H](CC(C)C)NC(=O)OCc1ccccc1
Method in brief: as §1

[8] = compound: CC(C)N(C[C@H]1O[C@@H](n2cnc3c(N)ncnc32)[C@H](O)[C@@H]1O)[C@H]1C[C@@H](CCc2nc3cc(C(C)(C)C)ccc3[nH]2)C1 [pinometostat]
Method in brief: as §1

[9] = compound: CC1=C(C(CC(=O)N1)C2=CC=C(C=C2)C(F)(F)F)C(=O)NC3=C(C=C4C(=C3)C=NN4)F
Method in brief: as §1

[10] = compound: CC1=C(C2=C(C=C1)C(=O)C3=CC=CC=C3N2CCCN)C
Method in brief: as §1

[11] = compound: CC1=C(C=C(C=C1)NC(=O)C2=CC(=CC=C2)C(C)(C)C#N)NC3=CC4=C(C=C3)N=CN(C4=O)C
Method in brief: as §1

[12] = compound: CC1=C(C=C(C=C1)NC(=O)C2=CC(=CC=C2)N(C)C)NC(=O)C3=CC=C(C=C3)O
Method in brief: as §1

[13] = compound: CC1=CC=C(C=C1)SC2=C3C=C(SC3=CN=C2)C(=O)N
Method in brief: as §1

[14] = compound: CC1=NC(=CC=C1)C2=C(N=C(N2)C(C)(C)C)C3=CC4=NC=CN=C4C=C3
Method in brief: as §1

[15] = compound: CCCCN(Cc1ccc(C(=O)NO)cc1)C(=O)Nc1ccccc1 [Nexturastat A]
Method in brief: as §1

[16] = compound: CCCS(=O)(=O)Nc1ccc(F)c(C(=O)c2c[nH]c3ncc(-c4ccc(Cl)cc4)cc23)c1F [vemurafenib]
Method in brief: as §1

[17] = compound: CCCS(=O)(=O)Nc1ccc(F)c(C(=O)c2c[nH]c3ncc(Cl)cc23)c1F
Method in brief: as §1

[18] = compound: CCCc1cc(C)[nH]c(=O)c1CNC(=O)c1cc(-c2ccnc(N3CCN(C)CC3)c2)cc2c1cnn2C(C)C
Method in brief: as §1

[19] = compound: CCN(CC)Cc1ccc2cc(COC(=O)Nc3ccc(C(=O)NO)cc3)ccc2c1 [givinostat]
Method in brief: as §1

[20] = compound: CCN(CCCOc1ccc2c(Nc3cc(CC(=O)Nc4cccc(F)c4)[nH]n3)ncnc2c1)CCOP(=O)(O)O [barasertib]
Method in brief: as §1

UniProt Q6V1X1, sequence (Q6V1X1 whole entry, looked up): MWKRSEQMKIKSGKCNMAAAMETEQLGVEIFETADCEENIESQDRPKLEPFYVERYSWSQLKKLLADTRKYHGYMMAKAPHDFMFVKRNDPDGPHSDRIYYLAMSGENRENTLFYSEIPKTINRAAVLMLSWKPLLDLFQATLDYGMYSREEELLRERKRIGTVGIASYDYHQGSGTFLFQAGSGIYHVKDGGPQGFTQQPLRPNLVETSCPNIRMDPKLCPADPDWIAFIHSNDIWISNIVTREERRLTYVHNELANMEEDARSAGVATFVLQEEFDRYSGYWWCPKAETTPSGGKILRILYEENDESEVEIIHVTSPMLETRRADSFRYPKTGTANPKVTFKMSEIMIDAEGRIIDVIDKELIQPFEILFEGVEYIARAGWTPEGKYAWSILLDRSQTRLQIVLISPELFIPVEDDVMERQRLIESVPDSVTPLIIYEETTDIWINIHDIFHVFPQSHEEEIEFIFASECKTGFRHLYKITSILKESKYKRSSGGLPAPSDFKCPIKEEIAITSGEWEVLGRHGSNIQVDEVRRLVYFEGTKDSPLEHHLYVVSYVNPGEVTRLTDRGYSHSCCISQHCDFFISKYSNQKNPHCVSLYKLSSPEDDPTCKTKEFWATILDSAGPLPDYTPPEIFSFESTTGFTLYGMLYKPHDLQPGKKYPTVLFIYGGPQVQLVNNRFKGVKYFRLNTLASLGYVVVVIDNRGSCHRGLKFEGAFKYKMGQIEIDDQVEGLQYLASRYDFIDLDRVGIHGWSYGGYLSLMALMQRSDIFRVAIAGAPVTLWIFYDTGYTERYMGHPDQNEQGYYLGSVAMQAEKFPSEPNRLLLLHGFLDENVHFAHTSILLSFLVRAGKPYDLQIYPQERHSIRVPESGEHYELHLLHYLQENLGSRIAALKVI
UniProt Q9NXF7, sequence (Q9NXF7 whole entry, looked up): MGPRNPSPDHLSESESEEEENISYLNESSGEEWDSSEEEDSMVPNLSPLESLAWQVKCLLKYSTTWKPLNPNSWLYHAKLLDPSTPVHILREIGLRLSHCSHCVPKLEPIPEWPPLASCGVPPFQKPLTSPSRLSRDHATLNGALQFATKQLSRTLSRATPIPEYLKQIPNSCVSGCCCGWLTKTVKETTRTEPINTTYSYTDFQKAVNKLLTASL
UniProt Q96EV8, sequence (Q96EV8 whole entry, looked up): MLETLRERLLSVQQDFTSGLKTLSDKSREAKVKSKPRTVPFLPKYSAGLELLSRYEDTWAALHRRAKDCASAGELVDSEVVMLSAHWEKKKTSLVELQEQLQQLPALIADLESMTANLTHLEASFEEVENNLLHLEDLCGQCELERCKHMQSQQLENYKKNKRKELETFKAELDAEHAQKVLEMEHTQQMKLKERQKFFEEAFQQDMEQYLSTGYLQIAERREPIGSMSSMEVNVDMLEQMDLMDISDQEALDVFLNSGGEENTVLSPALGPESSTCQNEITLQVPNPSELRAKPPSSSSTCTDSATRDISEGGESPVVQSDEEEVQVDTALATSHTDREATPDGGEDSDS
UniProt Q9NXW2, sequence (Q9NXW2 whole entry, looked up): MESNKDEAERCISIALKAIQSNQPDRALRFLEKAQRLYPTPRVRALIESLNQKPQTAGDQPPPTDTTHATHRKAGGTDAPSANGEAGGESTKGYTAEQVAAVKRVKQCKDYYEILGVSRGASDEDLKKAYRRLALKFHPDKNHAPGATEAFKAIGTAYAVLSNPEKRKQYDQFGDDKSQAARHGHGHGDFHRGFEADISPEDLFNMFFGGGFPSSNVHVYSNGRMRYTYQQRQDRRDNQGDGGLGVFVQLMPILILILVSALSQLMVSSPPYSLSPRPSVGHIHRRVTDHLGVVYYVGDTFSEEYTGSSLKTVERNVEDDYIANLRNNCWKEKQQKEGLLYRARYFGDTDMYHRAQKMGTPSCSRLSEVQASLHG
UniProt Q8N128, sequence (Q8N128 whole entry, looked up): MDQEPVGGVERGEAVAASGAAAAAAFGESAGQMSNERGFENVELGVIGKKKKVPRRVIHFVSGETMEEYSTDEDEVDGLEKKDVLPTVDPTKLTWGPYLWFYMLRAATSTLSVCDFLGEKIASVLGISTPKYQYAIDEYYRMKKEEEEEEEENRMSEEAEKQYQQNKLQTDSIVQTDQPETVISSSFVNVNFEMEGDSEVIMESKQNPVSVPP
UniProt P18074, sequence (P18074 whole entry, looked up): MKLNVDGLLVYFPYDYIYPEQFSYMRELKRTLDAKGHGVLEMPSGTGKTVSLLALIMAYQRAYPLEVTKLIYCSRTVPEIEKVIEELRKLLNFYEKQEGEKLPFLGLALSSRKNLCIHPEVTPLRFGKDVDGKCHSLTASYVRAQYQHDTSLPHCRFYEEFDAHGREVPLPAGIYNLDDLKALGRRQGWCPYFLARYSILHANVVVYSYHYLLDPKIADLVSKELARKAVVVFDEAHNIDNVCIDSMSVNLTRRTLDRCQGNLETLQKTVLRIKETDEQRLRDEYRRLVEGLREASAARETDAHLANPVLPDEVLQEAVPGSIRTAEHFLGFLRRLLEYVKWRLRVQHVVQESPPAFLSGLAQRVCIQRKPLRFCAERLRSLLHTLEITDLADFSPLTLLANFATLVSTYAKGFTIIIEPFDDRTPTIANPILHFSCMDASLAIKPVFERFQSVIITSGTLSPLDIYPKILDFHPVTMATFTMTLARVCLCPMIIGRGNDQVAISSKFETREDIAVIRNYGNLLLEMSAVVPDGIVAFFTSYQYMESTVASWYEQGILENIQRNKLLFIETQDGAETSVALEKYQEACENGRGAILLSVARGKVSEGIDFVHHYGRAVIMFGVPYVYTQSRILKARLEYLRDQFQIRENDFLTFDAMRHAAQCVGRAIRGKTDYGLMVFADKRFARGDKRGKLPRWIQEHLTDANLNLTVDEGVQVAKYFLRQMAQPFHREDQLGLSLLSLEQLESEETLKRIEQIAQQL
UniProt O76075, sequence (O76075 whole entry, looked up): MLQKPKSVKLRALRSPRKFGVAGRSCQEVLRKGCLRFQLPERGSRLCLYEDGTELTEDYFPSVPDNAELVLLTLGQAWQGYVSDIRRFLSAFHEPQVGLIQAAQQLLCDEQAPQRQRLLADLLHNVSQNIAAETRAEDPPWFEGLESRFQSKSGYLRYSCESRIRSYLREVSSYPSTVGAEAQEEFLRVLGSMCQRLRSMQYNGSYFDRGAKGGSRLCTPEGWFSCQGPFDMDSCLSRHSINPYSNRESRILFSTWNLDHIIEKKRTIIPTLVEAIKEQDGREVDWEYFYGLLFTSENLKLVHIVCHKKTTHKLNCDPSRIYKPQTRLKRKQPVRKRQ
UniProt Q9BV94, sequence (Q9BV94 whole entry, looked up): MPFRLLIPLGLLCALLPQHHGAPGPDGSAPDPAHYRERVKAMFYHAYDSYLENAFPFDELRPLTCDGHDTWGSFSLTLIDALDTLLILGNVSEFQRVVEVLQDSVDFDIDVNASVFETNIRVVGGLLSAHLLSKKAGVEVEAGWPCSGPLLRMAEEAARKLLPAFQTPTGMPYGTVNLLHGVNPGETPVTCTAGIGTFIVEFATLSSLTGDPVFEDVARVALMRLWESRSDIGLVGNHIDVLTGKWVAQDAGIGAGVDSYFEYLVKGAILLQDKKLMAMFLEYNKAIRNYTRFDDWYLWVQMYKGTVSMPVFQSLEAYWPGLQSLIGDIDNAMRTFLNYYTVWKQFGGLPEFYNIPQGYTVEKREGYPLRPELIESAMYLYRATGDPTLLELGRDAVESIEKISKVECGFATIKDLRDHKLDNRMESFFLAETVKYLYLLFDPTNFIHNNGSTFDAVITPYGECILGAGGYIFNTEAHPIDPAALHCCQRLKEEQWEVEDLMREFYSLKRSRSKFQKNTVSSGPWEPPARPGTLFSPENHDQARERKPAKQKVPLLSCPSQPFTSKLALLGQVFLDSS
UniProt Q9BSJ8, sequence (Q9BSJ8 whole entry, looked up): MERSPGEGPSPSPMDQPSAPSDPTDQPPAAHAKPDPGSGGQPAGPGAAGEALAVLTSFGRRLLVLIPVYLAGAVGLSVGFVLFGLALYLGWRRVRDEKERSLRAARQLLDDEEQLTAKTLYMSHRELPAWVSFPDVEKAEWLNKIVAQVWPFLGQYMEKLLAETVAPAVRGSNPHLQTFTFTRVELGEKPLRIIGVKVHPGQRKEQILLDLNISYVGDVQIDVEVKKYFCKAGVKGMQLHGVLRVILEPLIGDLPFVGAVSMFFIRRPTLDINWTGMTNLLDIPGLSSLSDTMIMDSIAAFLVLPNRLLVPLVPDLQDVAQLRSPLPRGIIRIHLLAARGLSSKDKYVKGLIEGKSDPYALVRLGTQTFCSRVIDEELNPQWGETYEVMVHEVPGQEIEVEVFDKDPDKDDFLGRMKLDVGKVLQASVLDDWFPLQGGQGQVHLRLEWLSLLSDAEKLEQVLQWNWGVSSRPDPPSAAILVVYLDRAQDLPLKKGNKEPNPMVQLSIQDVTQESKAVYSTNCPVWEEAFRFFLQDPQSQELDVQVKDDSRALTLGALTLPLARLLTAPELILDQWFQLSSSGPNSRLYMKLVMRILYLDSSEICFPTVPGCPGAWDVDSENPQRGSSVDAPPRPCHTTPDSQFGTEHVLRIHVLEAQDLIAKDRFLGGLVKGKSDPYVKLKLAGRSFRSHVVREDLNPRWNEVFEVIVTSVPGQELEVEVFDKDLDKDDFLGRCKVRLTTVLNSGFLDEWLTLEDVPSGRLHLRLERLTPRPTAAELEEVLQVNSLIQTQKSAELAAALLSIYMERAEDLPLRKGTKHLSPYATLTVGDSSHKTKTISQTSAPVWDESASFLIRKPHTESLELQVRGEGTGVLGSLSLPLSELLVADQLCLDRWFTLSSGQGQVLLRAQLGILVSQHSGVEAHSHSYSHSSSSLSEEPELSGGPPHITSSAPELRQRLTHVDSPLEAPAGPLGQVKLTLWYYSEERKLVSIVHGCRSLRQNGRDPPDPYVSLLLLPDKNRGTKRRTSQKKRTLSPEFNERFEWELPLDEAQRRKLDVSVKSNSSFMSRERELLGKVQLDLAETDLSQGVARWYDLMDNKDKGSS

Row | Target | log2 fold change [1] | log2 fold change [2] | log2 fold change [3] | log2 fold change [4] | log2 fold change [5] | log2 fold change [6] | log2 fold change [7] | log2 fold change [8] | log2 fold change [9] | log2 fold change [10] | log2 fold change [11] | log2 fold change [12] | log2 fold change [13] | log2 fold change [14] | log2 fold change [15] | log2 fold change [16] | log2 fold change [17] | log2 fold change [18] | log2 fold change [19] | log2 fold change [20]
1 | DFFB (UniProt O76075) | -0.002 | -0.047 | 0.011 | 0.005 | -0.148 | 0.066 | 0.045 | 0.008 | -0.052 | 0.009 | -0.023 | -0.013 | 0.013 | 0.019 | -0.04 | 0.055 | 0 | -0.109 | -0.059 | 0.034
2 | EXOC2 (UniProt Q96KP1) | -0.092 | -0.018 | -0.048 | 0.08 | -0.052 | -0.43 (active) | 0.027 | 0.172 | -0.216 | 0.007 | -0.03 | -0.017 | 0.051 | 0.027 | 0.058 | 0.041 | 0.062 | 0.037 | 0.177 | 0.056
3 | DTNBP1 (UniProt Q96EV8) | 0.069 | -0.025 | 0.038 | -0.136 | -0.058 | -0.009 | -0.029 | -0.044 | -0.01 | 0.092 | -0.078 | 0.006 | 0.001 | 0.055 | -0.022 | 0.021 | 0.017 | -0.026 | -0.014 | 0.01
4 | ERCC2 (UniProt P18074) | -0.01 | 0.003 | -0.165 | 0.014 | 0.016 | -0.068 | 0.03 | 0.078 | 0.021 | -0.016 | -0.024 | 0.014 | -0.005 | -0.038 | 0.035 | 0.166 | 0.036 | 0.021 | 0.095 | -0.007
5 | DPP8 (UniProt Q6V1X1) | 0.002 | -0.001 | -0.035 | -0.046 | -0.005 | 0.059 | 0.015 | -0.018 | 0.004 | 0.12 | -0.109 | -0.026 | -0.031 | 0.021 | 0.082 | -0.056 | -0.05 | -0.176 | -0.026 | 0.014
6 | DCAF6 isoform 3 (UniProt Q58WW2) | 0.025 | -0.004 | -0.018 | -0.022 | -0.022 | 0.056 | 0.023 | -0.004 | 0.015 | -0.034 | 0.016 | -0.035 | -0.034 | -0.037 | -0.041 | -0.032 | -0.047 | 0.011 | -0.058 | 0.008
7 | DYNC1LI2 (UniProt O43237) | 0.089 | 0.083 | 0.099 | 0.124 | 0.03 | -0.067 | 0.07 | 0.146 | 0.007 | 0.094 | 0.013 | -0.093 | -0.049 | -0.193 | 0.646 (active) | 0.001 | -0.027 | 0.076 | 0.017 | 0.05
8 | EDEM2 (UniProt Q9BV94) | 0.181 | -0.014 | -0.062 | -0.138 | -0.009 | -0.071 | 0.065 | -0.001 | 0.009 | 0.022 | -0.064 | -0.001 | -0.084 | -0.204 | 0.036 | -0.032 | -0.149 | 0.095 | 0.013 | 0.21
9 | FAM177A1 isoform 2 (UniProt Q8N128) | 0.042 | 0.038 | 0.033 | 0 | -0.242 | -0.245 | 0.029 | 0.081 | 0.062 | -0.019 | -0.071 | 0.152 | 0.101 | 0.039 | -0.064 | -0.061 | 0.014 | -0.02 | -0.045 | 0.037
10 | DNAJB12 (UniProt Q9NXW2) | -0.026 | 0.004 | -0.013 | -0.767 (active) | -0.032 | -0.012 | 0.076 | 0.021 | 0.05 | 0.022 | -0.071 | -0.017 | -0.002 | 0.017 | 0.044 | 0.008 | 0.008 | -0.069 | 0.06 | -0.001
11 | CYBA (UniProt P13498) | 0.044 | 0.024 | -0.024 | -0.041 | -0.152 | -0.43 (active) | 0.121 | -0.036 | -0.018 | -0.026 | -0.017 | 0.025 | 0.041 | -0.02 | -0.033 | 0 | 0.008 | -0.028 | 0.007 | -0.033
12 | CUEDC2 (UniProt Q9H467) | 0.035 | -0.011 | 0.003 | -0.026 | -0.056 | -0.003 | 0.198 | -0.001 | -0.015 | -0.159 | -0.03 | -0.043 | -0.001 | -0.153 | -0.019 | 0.009 | 0.032 | -0.01 | 0.055 | 0.091
13 | ESYT1 isoform 2 (UniProt Q9BSJ8) | -0.126 | -0.046 | -0.048 | 0 | -0.075 | -0.321 (active) | 0.053 | 0.152 | -0.018 | 0.031 | 0.117 | -0.052 | -0.007 | 0.003 | 0.045 | 0.01 | 0.048 | 0.148 | 0.116 | 0.046
14 | DCAF16 (UniProt Q9NXF7) | -0.04 | 0.017 | 0.039 | 0.034 | -0.052 | -0.027 | 0.018 | 0.055 | -0.047 | -0.105 | -0.036 | -0.013 | 0.059 | -0.015 | 0.063 | 0.151 | 0.185 | 0.042 | -0.016 | 0.024
15 | DCUN1D1 (UniProt Q96GG9) | 0.031 | 0.016 | -0.06 | -0.047 | -0.002 | -0.061 | -0.022 | -0.035 | 0.014 | 0.018 | -0.027 | -0.077 | 0.022 | 0.078 | 0.018 | 0.008 | 0.05 | -0.028 | -0.018 | 0.013
16 | FAM3A (UniProt P98173) | -0.028 | -0.011 | 0.028 | 0.023 | -0.028 | -0.07 | 0.047 | 0.007 | 0.018 | 0.088 | -0.022 | 0.012 | -0.005 | 0.003 | -0.304 (active) | 0.015 | 0.013 | -0.031 | -0.001 | 0.014
